# According to PubChem BioAssay:
# The source made the active and inactive calls.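 Rule for the calls, unless noted: active = inhibition of the reporter signal at or above 50%; inactive = inhibition below 50%.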
# What was measured:
# [1] = inhibitors of TNFa-induced NFkB p65 translocation, primary screen, imaging, HUVEC, MLSMR starter and 10KST1 sets (AID 438;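 active = inhibition above 20% together with a positive visual image hit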;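 note: compound added about 3h40 before a 20 min TNFalpha stimulation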;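 for inhibition: signal is the nuclear over cytoplasmic p65 intensity ratio per well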); settings: HUVEC TNFa-induced p65 nuclear translocation; cell count: measured here: nuclei count (cytotoxicity indicator), at 2.08 µM; inhibition: at 2 µM, stronger effect = higher value, 0% TNFa-plus-vehicle, 100% no-TNFa wells
# [2] = inhibitors of mutant huntingtin aggregation, primary screen, imaging, exon1htt(103Q)mCFP cells, high-content imaging (AID 483;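 active = visual image review flags a hit and inhibition of aggregation exceeds 20%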;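 note: compound exposure lasted 3 days before fixation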;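 for nuclei count: percent of the per-plate median nuclei count of sample wells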); settings: exon1htt(103Q)mCFP cell line, aggregate imaging, at 2 µM; inhibition of aggregation: stronger effect = higher value; nuclei count: measured here: cell count, toxicity
# [3] = inhibitors of E-selectin induction by TNFa, primary screen, imaging, HUVEC, immunofluorescence, MLSMR starter and 10KST1 sets (AID 487;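 active = visually confirmed hit in the image check and inhibition above 20%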;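 for inhibition: signal is fraction of cell area covered by stained E-selectin grains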;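 for nuclei count: 100% = median nuclei count of all wells on the same plate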); settings: HUVEC TNFalpha-induced E-selectin immunofluorescence imaging, at 2 µM; inhibition: stronger effect = higher value; nuclei count: measured here: cell number, toxicity
# [4] = molecular target: Voltage-gated potassium channel subunit beta-2 (Rattus norvegicus) (UniProt P62483); assay: KvBeta enzyme negative modulators, primary screen, biochemical, NADPH fluorescence (AID 622;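 active = fluorescence slope higher than the sample average by over 3 SD, cut at about -0.22 in these data, passing the limit was not always enough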;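 note: slope of raw intensity against log time taken from 70 to 1610 s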); settings: recombinant KvBeta, 4-cyanobenzaldehyde reduction, at 10 µM, stronger effect = higher value
# Sequence of Voltage-gated potassium channel subunit beta-2 (Rattus norvegicus) (P62483 whole entry, looked up): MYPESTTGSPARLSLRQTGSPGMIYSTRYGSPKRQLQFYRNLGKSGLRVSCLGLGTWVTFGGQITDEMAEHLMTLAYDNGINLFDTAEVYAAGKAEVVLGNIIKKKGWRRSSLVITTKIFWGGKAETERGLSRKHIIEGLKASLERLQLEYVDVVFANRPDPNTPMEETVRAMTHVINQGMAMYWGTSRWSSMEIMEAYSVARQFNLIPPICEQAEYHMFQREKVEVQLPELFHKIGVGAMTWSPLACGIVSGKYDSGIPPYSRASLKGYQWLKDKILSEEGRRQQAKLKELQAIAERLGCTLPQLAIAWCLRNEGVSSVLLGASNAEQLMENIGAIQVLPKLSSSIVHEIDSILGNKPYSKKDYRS
# [5] = molecular target: Voltage-gated potassium channel subunit beta-2 (Rattus norvegicus) (UniProt P62483); assay: KvBeta positive modulators, primary screen, biochemical, NADPH fluorescence (AID 623;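 active = NADPH fluorescence slope more negative than the mean of all samples by about 3 SD, 99.7% confidence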;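 note: fluorescence intensity change per second fitted from 20 to 320 s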); settings: Recombinant KvBeta, NADPH fluorescence decrease slope, 10 min; at 10 µM; stronger effect = lower value
# [6] = molecular target: Alpha-2C adrenergic receptor (Homo sapiens) (UniProt P18825); assay: modulators of alpha2C/GIRK thallium flux, primary screen, cell-based, HEK293 alpha2C/GIRK1/2 (AID 624;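 active = fluorescence slope after compound addition differing from the mean of all screened samples at 99.7% confidence, in either direction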;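 note: slope of fluorescence ratio to pre-addition baseline per second over 15 to 24 s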); settings: thallium flux BTC fluorescence, at 10 µM, actives lie on both sides
# Sequence of Alpha-2C adrenergic receptor (Homo sapiens) (P18825 whole entry, looked up): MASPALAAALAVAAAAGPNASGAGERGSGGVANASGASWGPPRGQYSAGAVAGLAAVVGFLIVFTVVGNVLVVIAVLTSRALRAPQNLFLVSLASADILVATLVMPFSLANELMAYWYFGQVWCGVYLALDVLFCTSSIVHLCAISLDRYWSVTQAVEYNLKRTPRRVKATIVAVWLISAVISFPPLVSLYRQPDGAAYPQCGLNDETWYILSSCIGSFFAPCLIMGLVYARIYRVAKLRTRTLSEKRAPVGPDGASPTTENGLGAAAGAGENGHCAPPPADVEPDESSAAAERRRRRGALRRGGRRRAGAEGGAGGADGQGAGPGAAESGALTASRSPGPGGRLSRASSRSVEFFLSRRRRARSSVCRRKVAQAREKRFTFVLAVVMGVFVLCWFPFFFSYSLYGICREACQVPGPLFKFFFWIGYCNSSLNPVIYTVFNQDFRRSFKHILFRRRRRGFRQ
# [7] = inhibitors of Sendai virus-induced IRF3 signaling, primary screen, TLR/RLR signaling modifier project, cell-based, Sendai virus stimulus, luciferase, 10K MLSCN set (AID 602276;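 active = inhibition at or above 50% at 10 µM; inactive = inhibition below 50%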;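 note: firefly luciferase from ISG56 promoter only with Renilla not read in this screen; 0% = Sendai virus plus DMSO and 100% = medium plus DMSO without virus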); settings: HEK293 RL24 IRF3 luciferase reporter, at 10 µM, stronger effect = higher value
# [8] = inhibitors of poly I:C-induced TLR3 signaling, primary screen, cell-based, poly I:C stimulus, luciferase, 10K MLSCN set (AID 602277); settings: HEK293-TLR3 RL24 IRF3 luciferase reporter, at 10 µM, stronger effect = higher value
Compound,cell count [1],inhibition [1],inhibition of aggregation [2],nuclei count [2],inhibition [3],nuclei count [3],fluorescence slope [4],NADPH fluorescence slope [5],slope [6],inhibition [7],inhibition [8]
COc1ccc(S(=O)(=O)N2CCSC2c2ccccc2)cc1 (stereo not drawn),449,-3.1% (inactive),-10.4% (inactive),106%,-84.6% (inactive),97.9%,-0.463 (inactive),-3.5e-05 (inactive),0.00496 (inactive),-1.99% (inactive),22.7% (inactive)
CN1CCN(C(=O)NC2CCCN2S(=O)(=O)c2ccc(Cl)cc2)CC1 (stereo not drawn),528,-20.6% (inactive),11.5% (inactive),106%,31.3% (inactive),105%,-0.493 (inactive),-5.8e-05 (inactive),0.00636 (inactive),0.971% (inactive),21.8% (inactive)
O=C(CC(=O)c1cc(Cl)ccc1O)c1ccccc1,435,3.8% (inactive),-1.9% (inactive),99.3%,-68.1% (inactive),126%,-0.41 (inactive),2.8e-05 (inactive),0.00798 (inactive),-30.5% (inactive),-67.7% (inactive)
CC(=O)NC(CCS(C)(=O)=O)C(=O)Nc1cccc(C)c1 (stereo not drawn),600,8.7% (inactive),2.5% (inactive),110%,21.6% (inactive),95.7%,-0.579 (inactive),1.1e-05 (inactive),0.00598 (inactive),-14.8% (inactive),-1.13% (inactive)
O=C1C(c2ccncc2)=C(O)c2ccccc21,302,-8.6% (inactive),1.9% (inactive),73%,0.7% (inactive),91.1%,-0.333 (inactive),-1.1e-05 (inactive),0.00364 (inactive),4.51% (inactive),-0.387% (inactive)
O=C1C(Cl)=C(N2CCCCC2)C(=O)N1c1ccccc1Cl,450,4.4% (inactive),-0.8% (inactive),105%,-57.1% (inactive),126%,-0.465 (inactive),-0.000114 (inactive),0.00518 (inactive),16.8% (inactive),24.8% (inactive)
COc1ccc(CCNC(=O)C2CCN(S(=O)(=O)c3cc(OC)ccc3OC)CC2)cc1,269,-5.3% (inactive),3% (inactive),93.2%,-26.1% (inactive),98.3%,-0.39 (inactive),-6.1e-05 (inactive),0.00597 (inactive),14.7% (inactive),31.4% (inactive)
Cc1nc2cc(N3CCCCC3)c(NC(=O)c3cccnc3)cc2c(=O)n1Cc1ccccc1,751,-10.1% (inactive),1.2% (inactive),93.3%,-2% (inactive),99.1%,-0.167 (inactive),2.6e-06 (inactive),0.00435 (inactive),-3.36% (inactive),-14% (inactive)
